These results are taken from PubChem BioAssay (NCATS).

Unmarked numbers belong to inactive results. Results filed as inconclusive are left out. Active and inactive are the calls of the source. Unless noted, the call rests on the fitted dose curve; in most records, active means well fitted curve in either direction with a large enough effect (not every such curve was filed as active); inconclusive means small, poorly fitted or top-dose-only effect, or another doubt; inactive means flat fitted curve, though single readings scatter.

Experiment [1] has as its target Lysosomal acid glucosylceramidase (Homo sapiens) (UniProt P04062). The experiment can be described thus: Glucocerebrosidase-p2 (AID 348; in the data active means potency below about 10 µM; further: potency means the concentration at half of the fitted maximal effect). The conditions noted are these: purified GBA, blue fluorogenic substrate, 40 min. Summed up:
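Normal human glucocerebrosidase (0.2 nM) with blue fluorogenic substrate (80 uM final) in citrate/phosphate pH 5.9 with 10mM sodium taurocholate, 0.01% tween-20; 40 min RT, NaOH/glycine stop; fluorescence Ex 365/Em 440; AC50 from a titration from 0.6 nM upwards.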

Experiment [2] is described as follows: AP1 Signaling Pathway (AID 357).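 Further: ME-180 reporter cells stimulated with EGF at its EC50 level; on the % scale 0 is the no-effect control and ±100 the full control effect.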 As to conditions: ME-180 AP-1-bla reporter, EGF-induced, beta-lactamase ratio, 5 h; at 7.69 µM (top of the series) unless noted. The method in brief:
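A ratiometric CCF4 readout (405 nm excitation; 460 and 530 nm emission) quantified AP-1-driven beta-lactamase in ME-180 cells after 5 h with compound and EC50 EGF; AC50 values were derived for activators and inhibitors.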

In experiment [3] the target is Cytochrome P450 1A2 (Homo sapiens) (UniProt P05177). The experiment can be described thus: p450-cyp1a2 (AID 410; calls by dose curve; further: potency means the concentration at half of the fitted maximal effect;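 on activity change, negative = inhibition: -100% = full effect of reference inhibitor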). As to conditions: recombinant CYP1A2, luciferin-ME demethylation, luminescence; series mostly up to 11.4 µM. Summed up:
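Luminescent demethylation readout: Luciferin-ME (100uM, equal to Km) turned over by 20nM CYP1A2 for 60 min at room temperature after NADPH regeneration addition, following 10 min compound preincubation. Normalization used 57 uM furafylline as full inhibition.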

A short description of experiment [4]: NFAT Signaling Pathway (AID 444).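 Further: carbachol stimulus at about its EC50 of 1 µM final; on the % scale 0 is the no-effect control and ±100 the full control effect.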 As to conditions: Jurkat NFAT-bla M1, carbachol, beta-lactamase ratio, 5 h; at 7.69 µM (top of the series) unless noted. The method in brief: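 Read-out: CCF4 FRET ratio (460 nm/530 nm) after 1 h RT dye loading, used for %activity and AC50 from titration series. Cells: Jurkat NFAT-β-lactamase/M1 line, treated with compound plus 1 uM carbachol for 5 h, 37 °C.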

Experiment [5] can be described thus: Stat Signaling Pathway (AID 446).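 Further: ME-180 cervical cancer cells given 40 pM IL-6 alongside compound; SIE-controlled beta-lactamase reporter measured as 460/530 nm FRET emission ratio; on the % scale 0 is the no-effect control and ±100 the full control effect.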 The conditions noted are these: ME-180 (cervical carcinoma) SIE beta-lactamase reporter, IL-6 stimulated, 5 h; at 7.69 µM (top of the series) unless noted. Summed up:
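Emission at 460 and 530 nm (excitation 405 nm) reports SIE-controlled beta-lactamase in ME-180 cells. Cells received compound with 40 pM IL-6 for 5 hrs at 37 C; data scaled between 300 pM IL-6 and 125 nM JAK-inhibitor controls.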

In experiment [6] the target is Glucocorticoid receptor (Homo sapiens) (UniProt P04150). The experiment is described as follows: GR-GFP Redistribution (AID 450;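 active means compounds whose dose series gives a full or clear partial fitted curve of increased nuclear translocation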; further: potency means the concentration at half of the fitted maximal effect). The conditions noted are these: U2OS GR-GFP nuclear translocation, laser cytometry, 2 h.
Chain of Glucocorticoid receptor (Homo sapiens) (P04150 whole entry, looked up, the tested form may be a part): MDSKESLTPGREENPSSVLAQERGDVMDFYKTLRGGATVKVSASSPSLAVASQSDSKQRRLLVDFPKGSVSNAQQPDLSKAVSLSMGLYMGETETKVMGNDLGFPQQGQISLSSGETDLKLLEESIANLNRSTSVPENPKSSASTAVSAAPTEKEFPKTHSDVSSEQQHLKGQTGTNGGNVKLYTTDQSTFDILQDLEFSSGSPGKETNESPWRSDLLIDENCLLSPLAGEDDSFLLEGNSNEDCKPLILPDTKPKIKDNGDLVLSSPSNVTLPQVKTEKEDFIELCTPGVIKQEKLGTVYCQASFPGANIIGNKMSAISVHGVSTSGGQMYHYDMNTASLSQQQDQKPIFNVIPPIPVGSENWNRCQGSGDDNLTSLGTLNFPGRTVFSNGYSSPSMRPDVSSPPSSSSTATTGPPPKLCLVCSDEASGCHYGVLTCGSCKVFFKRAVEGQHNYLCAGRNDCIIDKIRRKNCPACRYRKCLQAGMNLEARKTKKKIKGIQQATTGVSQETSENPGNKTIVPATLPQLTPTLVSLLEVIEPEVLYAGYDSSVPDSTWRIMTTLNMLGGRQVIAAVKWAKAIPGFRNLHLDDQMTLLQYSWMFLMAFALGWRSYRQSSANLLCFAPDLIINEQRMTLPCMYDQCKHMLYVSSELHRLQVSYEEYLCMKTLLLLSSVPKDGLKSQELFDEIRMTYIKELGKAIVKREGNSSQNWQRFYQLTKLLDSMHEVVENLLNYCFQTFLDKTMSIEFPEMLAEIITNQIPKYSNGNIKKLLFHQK
The target is the same in experiment [7]. The experiment is described as follows: GR-EFC Redistribution (AID 451; calls by dose curve; further: potency means the concentration at half of the fitted maximal effect). The conditions noted are these: CHO-K1 GR-EFC translocation, beta-gal luminescence, 2 h. Summed up: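 Translocation of GR-ED fusion to nuclear EA restores b-gal, read by luminescence after 1 h room-temperature detection. Engineered CHO-K1 biosensor cells, 1,000/well, exposed 2 h at 37 C to titrations up to 46 uM final.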

The target in experiment [8] is Mitogen-activated protein kinase 10 (Mus musculus) (UniProt Q61831). The experiment can be described thus: JNK3 AlphaScreen Assay (AID 530).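 Further: kinase came from lysate of stimulated human HepG2 cells; signal reports phosphorylation of biotinylated GST-cJun 1-79 at Ser73 with 10 µM ATP; on the % scale 0 is the no-effect control and ±100 the full control effect.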 As to conditions: JNK3 lysate, c-Jun phosphorylation; series mostly up to 11.4 µM. Summed up: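 qHTS titrations with 15 min compound pre-incubation before adding ATP (10 uM final). Read-out: AlphaScreen of Ser73-phosphorylated biotin-GST-cJun using HepG2 lysate JNK3 activated by IL-1β and TNFα.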
On the technique in general: In Alpha technology, singlet oxygen from a donor bead excites a nearby acceptor bead.

The target of experiment [9] is 3',5'-cyclic-AMP phosphodiesterase 4B (Homo sapiens) (UniProt Q07343). The experiment can be described thus: qHTS Assay for Inhibitors of PDE-IV (AID 607; active means well fitted activation curve with a large enough effect in the main read-out, with a control signal flat, not every such curve was filed as active; further: % of control where 0% means no effect). The conditions noted are these: HEK293 ACTOne CNG channel cells, membrane potential fluorescence; series mostly up to 22.9 µM. Summed up: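 The readout is membrane depolarisation from a cAMP-sensing CNG channel, detected with a potential dye at ex 535/em 590. Cells were HEK293-derived (endogenous PDE-IV) at 1000 cells/well, titrated up to 22.9 uM final.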
Chain of 3',5'-cyclic-AMP phosphodiesterase 4B (Homo sapiens) (Q07343 whole entry, looked up): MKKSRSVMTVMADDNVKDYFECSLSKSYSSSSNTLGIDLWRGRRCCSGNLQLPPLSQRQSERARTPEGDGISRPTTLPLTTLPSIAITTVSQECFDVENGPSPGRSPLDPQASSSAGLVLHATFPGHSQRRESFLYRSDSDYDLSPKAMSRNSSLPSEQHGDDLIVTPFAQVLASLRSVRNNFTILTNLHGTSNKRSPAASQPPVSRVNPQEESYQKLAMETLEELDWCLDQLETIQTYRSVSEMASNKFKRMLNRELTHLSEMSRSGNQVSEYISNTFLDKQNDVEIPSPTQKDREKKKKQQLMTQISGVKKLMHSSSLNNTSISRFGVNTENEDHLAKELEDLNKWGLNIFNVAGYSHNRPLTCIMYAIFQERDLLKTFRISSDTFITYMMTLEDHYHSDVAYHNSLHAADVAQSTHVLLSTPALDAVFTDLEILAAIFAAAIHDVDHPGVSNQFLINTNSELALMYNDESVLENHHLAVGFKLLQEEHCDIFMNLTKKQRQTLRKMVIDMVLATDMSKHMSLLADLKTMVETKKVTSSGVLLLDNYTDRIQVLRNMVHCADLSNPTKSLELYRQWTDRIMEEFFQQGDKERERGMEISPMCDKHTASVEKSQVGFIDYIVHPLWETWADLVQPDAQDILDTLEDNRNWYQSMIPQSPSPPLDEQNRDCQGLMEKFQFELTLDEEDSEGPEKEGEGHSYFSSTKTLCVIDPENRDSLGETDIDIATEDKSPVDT

Chain of Cytochrome P450 1A2 (Homo sapiens) (P05177 whole entry, looked up): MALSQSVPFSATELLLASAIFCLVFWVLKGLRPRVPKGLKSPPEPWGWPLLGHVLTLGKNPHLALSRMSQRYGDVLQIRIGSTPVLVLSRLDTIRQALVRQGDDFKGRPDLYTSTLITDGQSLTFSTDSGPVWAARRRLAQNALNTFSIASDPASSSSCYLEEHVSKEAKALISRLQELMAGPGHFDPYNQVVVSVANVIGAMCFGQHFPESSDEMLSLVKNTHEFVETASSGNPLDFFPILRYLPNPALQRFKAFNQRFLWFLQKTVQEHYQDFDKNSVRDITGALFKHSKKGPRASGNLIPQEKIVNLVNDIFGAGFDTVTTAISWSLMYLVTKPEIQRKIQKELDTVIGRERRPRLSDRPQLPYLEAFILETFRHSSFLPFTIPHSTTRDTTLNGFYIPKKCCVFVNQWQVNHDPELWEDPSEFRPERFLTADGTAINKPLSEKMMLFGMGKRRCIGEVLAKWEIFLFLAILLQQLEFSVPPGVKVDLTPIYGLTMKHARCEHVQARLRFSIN
Chain of Lysosomal acid glucosylceramidase (Homo sapiens) (P04062 whole entry, looked up): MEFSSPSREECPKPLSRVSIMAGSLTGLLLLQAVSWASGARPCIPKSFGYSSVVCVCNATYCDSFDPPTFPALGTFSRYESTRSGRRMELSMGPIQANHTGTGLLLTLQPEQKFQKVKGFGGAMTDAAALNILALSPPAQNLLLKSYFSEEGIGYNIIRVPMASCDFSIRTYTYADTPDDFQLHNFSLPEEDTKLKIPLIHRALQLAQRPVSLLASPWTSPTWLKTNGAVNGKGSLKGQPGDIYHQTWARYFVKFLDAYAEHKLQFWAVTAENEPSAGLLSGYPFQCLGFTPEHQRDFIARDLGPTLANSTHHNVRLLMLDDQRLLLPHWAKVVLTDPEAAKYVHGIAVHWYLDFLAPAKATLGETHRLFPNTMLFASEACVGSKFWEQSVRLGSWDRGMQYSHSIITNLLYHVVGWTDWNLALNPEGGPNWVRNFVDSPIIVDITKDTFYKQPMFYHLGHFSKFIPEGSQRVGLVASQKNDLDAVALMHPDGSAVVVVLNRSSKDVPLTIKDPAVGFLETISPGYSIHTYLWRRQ

Regarding `c1ccc(CCc2cccnc2)nc1`, the Potency in experiment [1] was above 11.4 µM; in experiment [3] it was 0.398 µM (active); in experiment [6], above 46 µM; in experiment [7] it was above 9.22 µM. The activity change, negative = inhibition in experiment [2] was 12.9%; in [4] it was 14.1%. The activity, negative = inhibition in [5] was 0.19%. The Potency result in experiment [8] and in [9] was “inactive” each time.
Take `CCC[C@H](Sc1nc(N)nc2nc[nH]c12)C(=O)O`: the Potency is above 11.4 µM in [1], above 46 µM in experiment [6] and above 9.22 µM in experiment [7]. Besides, the activity change, negative = inhibition in [2] is -8.03%; in [4] it was -19.8%. Further, the Potency entry in experiment [3], in [8] and in experiment [9] was “inactive” each time. Moreover, the activity, negative = inhibition in experiment [5] is 6.16%.
In the case of `NC([N-]/N=C/c1ccccn1)=[S]=[Fe].O=S(=O)(O)O`, the values for the Potency in experiment [1], in experiment [6] and in [7] were above 11.4 µM, above 46 µM and above 9.22 µM, respectively. Moreover, the activity change, negative = inhibition was 8.56% in experiment [2], 15.8% [at 2.29 µM] in [3] and -1.69% in experiment [4]. Further, the activity, negative = inhibition in experiment [5] is -13.8%. Also, the Potency result in experiment [8] and in [9] was “inactive” each time.
Take `CCOC(=O)c1c(C)c(C)n2c1NC(=O)C2`: the Potency in experiment [1] was above 11.4 µM; in experiment [3] it was 2 µM (active); in experiment [6], above 46 µM; in [7], above 9.22 µM. In addition, the activity change, negative = inhibition in experiment [2] was 3.42%; in experiment [4] it was -19.4%. The activity, negative = inhibition in experiment [5] is -3.92%. Besides, the Potency entry in experiment [8] and in experiment [9] was “inactive” throughout.
Consider `NCCc1nc(-c2nc(C(=O)O)cs2)cs1`, for which the figures for the Potency in experiment [1], in experiment [6] and in [7] were above 11.4 µM, above 46 µM and above 9.22 µM, respectively. Besides, the activity change, negative = inhibition is -1.29% in experiment [2] and -25.9% in experiment [4]. In addition, the Potency result in experiment [3], in experiment [8] and in experiment [9] was “inactive” each time. For the same compound, in [5], the activity, negative = inhibition is -10%.
Regarding `NC1=C2NC=N[C@@H]2N(C/C=C\c2ccccc2)C=N1`, the Potency was above 11.4 µM in experiment [1], above 46 µM in experiment [6] and above 9.22 µM in [7]. For the same compound, the activity change, negative = inhibition in [2] is 1.36%; in experiment [3], -12.4% [at 2.29 µM]; in [4], 4.81%. Further, the activity, negative = inhibition in experiment [5] was 13.2%. In addition, the Potency entry in [8] and in experiment [9] was “inactive” in each case.
Regarding `O=S(=O)(C[C@H](O)C(Cl)(Cl)Cl)NNc1ccccc1`, the Potency in experiment [1] was above 11.4 µM; in experiment [6], above 46 µM; in experiment [7] it was above 9.22 µM. In addition, the results for the activity change, negative = inhibition in experiment [2], in experiment [3] and in experiment [4] were -0.0496%, 0.8% [at 2.29 µM] and 2.68%, respectively. The activity, negative = inhibition in [5] is 5.12%. Moreover, the Potency result in experiment [8] and in [9] was “inactive” each time.
For `Nc1ccccc1CCCC(=O)O`, the Potency was above 11.4 µM in experiment [1], above 46 µM in experiment [6] and above 9.22 µM in experiment [7]. In addition, the activity change, negative = inhibition is -5.22% in experiment [2] and 0.568% in [4]. The Potency result in [3], in [8] and in experiment [9] was “inactive” throughout. In addition, in [5], the activity, negative = inhibition was 4.31%.
`Oc1ccccc1CNCc1ccccc1O`: the Potency is above 11.4 µM in experiment [1], above 46 µM in [6] and above 9.22 µM in experiment [7]. Also, the values for the activity change, negative = inhibition in experiment [2] and in experiment [4] were -4.9% and -12.2%, respectively. The Potency result in experiment [3], in [8] and in experiment [9] was “inactive” each time. For the same compound, the activity, negative = inhibition in experiment [5] was -8.46%.
As to `O=[N+]([O-])c1nccn1C[C@H](O)CN1CCCCC1`, the Potency is above 11.4 µM in [1], above 46 µM in [6] and above 9.22 µM in experiment [7]. The activity change, negative = inhibition in experiment [2] is 21.1%; in experiment [4] it was 0.912%. Besides, the Potency result in experiment [3], in experiment [8] and in [9] was “inactive” in each case. Further, in experiment [5], the activity, negative = inhibition is 6.06%.
Turning to `CC(=O)/C(=N\N=C(N)N)c1ccccc1`, the figures for the Potency in [1], in [6] and in [7] were above 11.4 µM, above 46 µM and above 9.22 µM, respectively. Also, the activity change, negative = inhibition in experiment [2] was 8.04%; in experiment [3] it was -17.2% [at 2.29 µM]; in experiment [4], -0.66%. The activity, negative = inhibition in experiment [5] was 7.52%. In addition, the Potency entry in [8] and in experiment [9] was “inactive” each time.
For `C=C(Br)CN(C)CC(=C)Br`, the figures for the Potency in experiment [1], in [6] and in [7] were above 11.4 µM, above 46 µM and above 9.22 µM, respectively. In addition, the activity change, negative = inhibition was 0.791% in experiment [2] and 0.988% in [4]. Also, the Potency entry in experiment [3], in [8] and in experiment [9] was “inactive” in each case. The activity, negative = inhibition in [5] was -0.267%.
`O=C(O)c1ccc(Cc2ccccc2C(=O)O)cc1`: the Potency in experiment [1] was above 11.4 µM; in [6] it was above 46 µM; in experiment [7], above 9.22 µM. Moreover, the activity change, negative = inhibition in [2] is -5.89%; in [4] it was 5.4%. Also, the Potency entry in experiment [3], in experiment [8] and in [9] was “inactive” throughout. In addition, the activity, negative = inhibition in experiment [5] is -2.65%.
As to `Cc1ccc(S(=O)(=O)NC(=O)OC23COCN2COC3)cc1`, the Potency was above 11.4 µM in [1], above 46 µM in experiment [6] and above 9.22 µM in experiment [7]. The activity change, negative = inhibition is 8.05% in [2] and 27.6% in experiment [4]. Also, the Potency entry in experiment [3], in experiment [8] and in experiment [9] was “inactive” in each case. Also, the activity, negative = inhibition in [5] was 15.3%.
Turning to `Nc1nc(-c2cc(-c3cccc4ccccc34)nc(N)n2)cc(-c2cccc3ccccc23)n1`, the Potency in experiment [1] is above 11.4 µM; in experiment [6] it was above 46 µM; in experiment [7], above 9.22 µM. The activity change, negative = inhibition in [2] was -7.45%; in experiment [3], -4.4% [at 2.29 µM]; in experiment [4], 3.93%. Also, the activity, negative = inhibition in experiment [5] is -4.92%. Moreover, the Potency entry in [8] and in experiment [9] was “inactive” in each case.
On to `CC(C)[C@]1(Cl)CC[C@@H]2[C@]3(C)CCC[C@@](C)(C(=O)O)[C@H]3C[C@H](Cl)[C@@]2(Cl)[C@H]1Cl`, for which the results for the Potency in experiment [1], in [6] and in experiment [7] were above 11.4 µM, above 46 µM and above 9.22 µM, respectively. The activity change, negative = inhibition is -2.07% in experiment [2] and 0.923% in experiment [4]. In addition, the Potency result in experiment [3], in experiment [8] and in experiment [9] was “inactive” throughout. For the same compound, in experiment [5], the activity, negative = inhibition is 0.27%.
